# ATXN viability = reduces viability in counter-screen for ATXN expression inhibitors; S2 cells (HEK-293 line with an ATXN2-luciferase reporter) viability, CellTiter-Fluor protease fluorescence, 24 h; Potency, µM (series often up to 56.7 µM), usual class: cytotoxic; 0.49% of 400,000 active; AID 651635; note: nearly all actives have a fitted effect of over 40% in size
# KB-3-1 cytotox = kills parental KB-3-1 adenocarcinoma cells | KB-3-1 viability, CellTiter-Glo ATP luminescence, 72 h | Potency, µM (highest dose often 46.1 µM), usual class: cytotoxic | 1.4% of 400,000 active; note: % is set by controls: 0 for no effect and ±100 for the full control effect; nearly all actives have a fitted effect of over 60% in size
#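 72 h, 37 °C compound treatment of KB-3-1 parental cells; CellTiter-Glo added, 10 min, luminescence read. Data corrected against DMSO-only plates and normalized before curve fitting.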
# KB-V1 MDR tox = KB-V1 MDR subline cytotoxicity | KB-V1 MDR cells viability, CellTiter-Glo, 72 h | AID 1347076 | 3.4% of 400,000 active | Potency, µM (titrated, usually from 46.1 µM), actives largely listed as cytotoxic; note: % is set by controls: 0 for no effect and ±100 for the full control effect; nearly all actives have a fitted effect of over 60% in size
#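 Following 72 h at 37 degrees C with compound, KB-V1 cell viability was read by CellTiter-Glo luminescence, medium being phenol-red-free DMEM plus 10% FBS; concentration-response parameters came from normalized, curve-fitted qHTS data.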
# HT1080 IDH1KD tx = kills HT-1080 cells with IDH1 knockdown; Potency, µM (highest dose often 46.1 µM), for the others: at the highest dose activity, negative = toxicity, hits mostly cytotoxic; AID 686971; 2% of 360,000 active; HT-1080 IDH1 knockdown viability, ATP luminescence, 48 h;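 note: 0% = DMSO wells and -100% = cell-free medium wells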
#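 Using the IDH1-knockdown HT-1080 line run in the same batch and compound series as the NT line, viability after 48 h at 37 °C was determined by CellTiter-Glo luminescence and expressed as % activity.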
# HT1080-NT tox = kills 2HG-producing HT-1080-NT fibrosarcoma cells. 1.6% of 360,000 active. Potency, µM (titrated, usually from 46.1 µM), inactives show at the highest dose activity, negative = less viability, hits mostly cytotoxic. HT-1080-NT fibrosarcoma viability, CellTiter-Glo ATP luminescence, 48 h;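 note: NT is the 2HG producing partner of a matched IDH1 knockdown line; 0% = DMSO-treated cells and -100% = media-only wells without cells; nearly all actives have a fitted effect of over 55% in size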
#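 HT-1080-NT fibrosarcoma cells (2HG-overproducing), 750 cells/well in RPMI with 5% FBS, dosed after 2 h and incubated 48 h at 37C. CellTiter-Glo luminescence normalized to DMSO and no-cell wells; concentration-response curves fitted and classed.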
# ATXN2 expr inh = inhibitors of ATXN2 expression; HEK-293 ATXN2-luciferase reporter, luminescence, 24 h; Potency, µM (titrated, usually from 57 µM), without a hit: at the top dose activity change, negative = inhibition, actives largely listed as inhibitors; 0.72% of 360,000 active; note: % is set by controls: 0 for no effect and ±100 for the full control effect; nearly all actives have a fitted effect of over 55% in size
#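 qHTS (up to 57 uM final) was run with 24 h compound exposure of reporter cells at 37 °C. Each well was multiplexed: SteadyGlo luminescence measured ATXN2-luciferase expression after a fluorogenic Gly-Phe-AFC viability readout (25 uM final).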
# * marks the source's active call; other numbers are inactive results; i = inactive; ? = inconclusive; · = no result shown. The list is not random: actives were taken first. Their share in the collection is about 6.2%. Calls come from the whole dose curve; as a rule, active = well fitted curve in the direction sought with a large enough effect; inconclusive = small, poorly fitted or top-dose-only effect, or another doubt; inactive = no such curve, though single readings can be large; an effect the other way counts as inactive or inconclusive. Potency is the fitted concentration of half-maximal effect.
SMILES,ATXN viability,KB-3-1 cytotox,KB-V1 MDR tox,HT1080 IDH1KD tx,HT1080-NT tox,ATXN2 expr inh
Cc1ccc(-c2ccccc2C#N)cc1,i,·,·,·,·,3.6%
CSc1nc2ccc(Nc3nc(N4CCOCC4)nc(N4CCOCC4)n3)cc2s1,i,?,18.4µM*,?,?,?
Cc1ccc(C(=O)Nc2ccncc2)cc1S(=O)(=O)N1CCCCC1,i,?,14.6µM*,-17.2%,-2.3%,·
C=Cc1ccc(Cn2c(C)c(C(=O)NCc3ccc(C#N)cc3)sc2=O)cc1,i,?,18.4µM*,-26.5%,-12.8%,?
COc1ccc(-c2coc3c(C(=O)NCc4ccc(OC)c(OC)c4)cccc23)c(C)c1,?,i,?,4.11µM*,?,?
COC(=O)c1[nH]c2ccc(Br)cc2c1NC(=O)CN1CCN(C2CCCCC2)CC1,35.5µM*,?,?,18.4µM*,23.1µM*,17.8µM*
COc1ccc(CCc2cc(OC)c(OC)c(OC)c2)cc1,i,0.517µM*,2.59µM*,?,1.64µM*,-5.8%
CC(=Nc1ccccc1)C1=C(O)C(Cc2ccccc2)NC1=O (configuration not stated),?,0.0065µM*,i,?,0.581µM*,21.4%
CCCN(CCC)CCCNc1ccc(C(=O)Nc2cccc(OC)c2)cc1[N+](=O)[O-],i,i,i,20.6µM*,?,-22.7%
CCOC(=O)CSc1nc2ccccc2c(=O)n1CCN1CCOCC1,i,i,13µM*,0.7%,5.9%,6.2%
Cc1ccc(SCC(=O)OCC(=O)NCCNC(=O)COC(=O)CSc2ccc(C)c(C)c2)cc1C,i,0.0052µM*,i,2.6%,2.3%,2.0%
O=C(Nc1nnc([C@H]2C[C@H](O)[C@@H](CO)O2)s1)Nc1ccccc1C(F)(F)F,i,i,i,20.3%,-1.8%,0.1%
Cc1cc(NC(=O)c2ccc3c(c2)OCCO3)ccc1NC(=O)c1ccco1,i,i,i,?,?,-9.1%
O=C(C=Cc1ccccc1)CC(c1ccccc1)N1CCOCC1 (configuration not stated),·,?,i,?,4.11µM*,?
CCNC(=O)C1(C)CCCN(Cc2csc(-c3ccc(Cl)cc3)n2)C1 (configuration not stated),i,?,i,?,0.461µM*,-35.4%
O=C(NCCCN1CCN(c2cccc(Cl)c2)CC1)C1(S(=O)(=O)c2ccc(Cl)cc2)CC1,i,?,i,-16.9%,-9.2%,-21.8%
O=C(N/N=C/C1CC=CCC1)c1ccc(O)cc1O (configuration not stated),?,i,i,1.4%,10.2%,4.6%
Cc1cc(C(=O)CSc2nnc(-c3cccc(F)c3)n2N)c(C)n1Cc1ccc2c(c1)OCO2,i,?,2.59µM*,-15.9%,-3.6%,-30.0%
COCc1cc(=O)[nH]c(Nc2nc3ccc(C)cc3o2)n1,?,20.6µM*,?,?,4.3%,?
COc1ccc([C@H]2CC(=O)C=C(c3cc(Br)ccc3OC)C2)cc1,i,?,?,?,-18.3%,?
COc1ccc(CN(C(=O)CSc2nnc(-c3c[nH]c4ccccc34)o2)c2ccc(F)cc2)cc1OC,?,?,14.6µM*,?,?,?
Oc1ccc(C=NNC(=S)Nc2ccc(F)cc2)c(O)c1,i,?,i,18.4µM*,?,?
CCN(CC)c1ccc(NC(=O)c2cc(Cl)ccc2OC)cc1,i,i,?,20.6µM*,?,17.3%
O=S(Cc1ccc(Br)cc1)Cc1nnc(SCc2ccc(Br)cc2)n1-c1ccccc1 (configuration not stated),i,16.4µM*,2.91µM*,?,-5.2%,-34.9%
COc1cc([C@@H]2C[C@H]3CN(c4ccccc4)C(=O)[C@]34CCCN24)cc(OC)c1OC,?,?,i,-15.6%,8.6%,·
SMILES,ATXN viability,KB-3-1 cytotox,KB-V1 MDR tox,HT1080 IDH1KD tx,HT1080-NT tox,ATXN2 expr inh
O=C(CN1C(=O)C2CCCCN2c2ccc(C(=O)N3CCCC3)cc21)NCc1ccccc1 (configuration not stated),i,i,i,·,·,-4.4%
O=C(c1cc2c(c(-c3cccc(-c4ccncc4)c3)n1)[C@@H](CCO)N(C(=O)c1ccc3c(c1)OCO3)C2)N1CCOCC1,i,i,i,7.2%,-12.9%,11.3%
O=C1/C(=C/c2cccnc2)SC(=S)N1Cc1ccco1,i,13µM*,20.6µM*,?,-18.4%,-18.6%
Cc1cc(C(=O)N2CCC2(C)C(=O)Nc2cccc3ccccc23)nn1C (configuration not stated),i,i,i,1.9%,13.2%,12.5%
Cc1cc(C)n2ncc(C(=O)NC(C)C)c2n1,·,i,i,·,·,·
Cc1cccc(N2CCN(C(=O)CS(=O)(=O)Cc3nc(-c4ccccc4C)oc3C)CC2C)c1 (configuration not stated),i,?,i,·,·,?
CC1CCN(S(=O)(=O)c2ccc3c(c2)oc(=O)n3CC(=O)NC(C)c2ccccc2)CC1 (configuration not stated),i,?,i,·,·,-36.0%
Cc1cc(NC(=O)CSc2nc(-c3cccs3)cc(C(F)(F)F)n2)no1,i,1.64µM*,1.03µM*,0.501µM*,0.794µM*,-20.4%
O=[N+]([O-])c1cc(Cl)ccc1NCCc1ccccn1,i,i,i,0.0%,-16.2%,22.5%
N#Cc1ccc(-c2csc(NNC(=O)c3ccc(Br)cc3)n2)cc1,?,i,i,5.17µM*,8.2µM*,?
Cc1cc(NC(=O)c2ccc(C(C)(C)C)cc2)no1,i,i,i,-7.2%,2.8%,64.9%
CCc1ccc(NC(=O)C2CCCN(S(=O)(=O)c3ccc4c(c3)CCCN4C(C)=O)C2)cc1 (configuration not stated),?,i,i,-9.9%,-7.9%,?
Cc1[nH][nH]c(=O)c1C(c1c(C)[nH][nH]c1=O)c1cn(Cc2ccccc2Cl)c2ccccc12,i,7.31µM*,18.4µM*,18.4µM*,?,-24.2%
CCOC(=O)c1cnn(CCOC(=O)c2ccc(OC)cc2)c1NC(=O)c1ccc(OC)cc1,i,i,?,-4.2%,-4.3%,-14.2%
COc1ccc(S(=O)(=O)n2nc(-c3cc(OC)c(OC)c(OC)c3)cc2N)cc1OC,i,i,i,-3.5%,-24.5%,6.2%
CC1CN(C(=O)c2ccccc2Oc2ccccc2)CC(C)O1 (configuration not stated),i,20.6µM*,i,0.6%,-4.1%,·
CCCn1c(-c2ccc(OC)cc2)nc2ccccc21,i,?,18.4µM*,?,-16.8%,4.2%
O=[N+]([O-])c1ccc(N2CCN(c3ccccc3F)CC2)c(S(=O)(=O)N2CCOCC2)c1,i,i,7.31µM*,0.1%,-6.9%,-5.1%

# Source: PubChem BioAssay
